According to PubChem BioAssay (NCATS):
Values joined by “and” are separate entries in the source; they are usually repeats but may differ in a detail not shown here. Equal entries are not always repeated. Inconclusive results are not listed. Values without a mark were called inactive. Active and inactive are the calls of the source. The call rests on the fitted dose curve; in most records, active means well fitted inhibition curve with a large enough effect; inconclusive means small, poorly fitted or top-dose-only effect; inactive means flat fitted curve, though single readings scatter.

The compounds below were run on KB-3-1 (assay: Cytotoxic Profiling of Annotated Libraries Using Quantitative High-Throughput Screening (AID 1296008; further: nearly all actives have a fitted effect of over 60% in size)). Conditions: Five cell lines viability, CellTiter-Glo ATP luminescence, 48-72 h; max response: active compounds read low.
Source text: Cell-based phenotypic screening is a commonly used approach to discover biological pathways, novel drug targets, chemical probes and high-quality hit-to-lead molecules. Many hits identified from high-throughput screening campaign are ruled out through a series of follow-up potency, selectivity/specificity, and cytotoxicity assays. Prioritization of molecules with little or no cytotoxicity for a more in-depth downstream evaluation influence the future direction of projects, so cytotoxicity profiling of the screening libraries at early stage is essential for increasing the likelihood of candidate success. […] For the annotated library, we also examined the primary targets and mechanistic pathways regularly associated with cell death. To our knowledge, this is the first study to use high-throughput screening to profile large libraries for cytotoxicity assessment in both normal and cancer cell lines. In summary, the results generated here constitutes a valuable resource for the scientific community and provides insight on identifying cytotoxic compounds with particular mechanisms of action, and prioritizing compounds with suitable cytotoxicity profile for further evaluation.
A pintool (Kalypsys) was used to transfer 23 nL of compound solution to the 1536-well assay plates. After 48 or 72 hr incubation at 37 degree Celsius, 5% CO2 and 95% humidity, 2.5 uL of CellTiter-Glo (Promega) was dispensed into each well using a dispenser (Aspect Automation, St. Paul, MN) with solenoid valves (Lee Valves, Westbrook CT). Plates were left at room temperature for 10 min before imaging the ATP-coupled luminescence using a ViewLux microplate imager (PerkinElmer, Waltham, MA).
On the % scale 0 is the no-effect control and ±100 the full control effect; potency means the concentration at half of the fitted maximal effect.

**Q.** With `CN(C)C/C=C(/c1ccc(Br)cc1)c1cccnc1` as the compound, how does the max response read?
**A.** -12.9%

**Q.** `OC(CCN1CCCCC1)(c1ccccc1)C1CCCCC1` (stereo not given) was tested. Which max response did it give?
**A.** -15.6%

**Q.** `CC(C)[N+](C)(CCOC(=O)C1c2ccccc2Oc2ccccc21)C(C)C` was tested. Which max response did it give?
**A.** -0.425%

**Q.** Which results are given for `CCCN1C[C@H](CSC)C[C@@H]2c3cccc4[nH]cc(c34)C[C@H]21`?
**A.** outcome: inactive; max response: 9.69%

**Q.** For `CC(C)(C)NCC(O)c1cc(O)cc(O)c1` (stereo not given), which max response is on record?
**A.** -2.33%

**Q.** How did the max response turn out when `CC(=O)[C@@]1(O)CC[C@H]2[C@@H]3CCC4=CC(=O)CC[C@]4(C)[C@H]3CC[C@@]21C` was run?
**A.** -5.68%

**Q.** How did the max response turn out when `CCN(CC)CCNC(=O)c1cc(S(C)(=O)=O)ccc1OC` was run?
**A.** 6.27%

**Q.** How did the max response turn out when `COC(=O)C1=C(C)NC(C)=C(C(=O)OCCN(C)Cc2ccccc2)C1c1cccc([N+](=O)[O-])c1` (stereo not given) was run?
**A.** -10.4%

**Q.** With `CN(C)C(=O)Oc1cccc([N+](C)(C)C)c1` as the compound, how does the max response read?
**A.** 3.68%

**Q.** With `NC(N)=N/N=C/c1c(Cl)cccc1Cl` as the compound, how does the max response read?
**A.** 0.665%

**Q.** How did the max response turn out when `O=C(CCCN1CCC(O)(c2cccc(C(F)(F)F)c2)CC1)c1ccc(F)cc1` was run?
**A.** -16.4%

**Q.** Which max response does the source give for `CN1C(=O)CC[C@H]1c1cccnc1` here?
**A.** 0.0726%

**Q.** `C(=C\c1ccccc1)/CN1CCN(C(c2ccccc2)c2ccccc2)CC1` was tested. Which max response did it give?
**A.** 4.11%

**Q.** Which max response does the source give for `CNCCC(Oc1ccccc1OC)c1ccccc1` (stereo not given) here?
**A.** 0.271%

**Q.** How did the max response turn out when `CC(C)COCC(CN(Cc1ccccc1)c1ccccc1)N1CCCC1` (stereo not given) was run?
**A.** -4.17%

**Q.** How did the max response turn out when `NC(=O)N1c2ccccc2C=Cc2ccccc21` was run?
**A.** -5.38%

**Q.** With `NCCCNCCSP(=O)(O)O` as the compound, how does the max response read?
**A.** -4.63%

**Q.** With `c1ccc2c(c1)CCCC2C1=NCCN1` (stereo not given) as the compound, how does the max response read?
**A.** 10.6%

**Q.** `CC(C)(Oc1ccc(CCNC(=O)c2ccc(Cl)cc2)cc1)C(=O)O` was tested. Which max response did it give?
**A.** 2.41%

**Q.** Which max response does the source give for `CCO/C([O-])=N/c1c[n+](N2CCOCC2)no1` here?
**A.** -5.15%

**Q.** With `COc1ccc(CN(CCN(C)C)c2ccccn2)cc1` as the compound, how does the max response read?
**A.** -13%

**Q.** Which max response does the source give for `CC(C(=O)O)c1ccc(CC2CCCC2=O)cc1` (stereo not given) here?
**A.** -8.05%

**Q.** For `COCCOC(=O)C1=C(C)NC(C)=C(C(=O)OC(C)C)C1c1cccc([N+](=O)[O-])c1` (stereo not given), which max response is on record?
**A.** 2.4%

**Q.** With `CCNC(=O)N1CCN(CCCC(c2ccc(F)cc2)c2ccc(F)cc2)CC1` as the compound, how does the max response read?
**A.** -7.16%

**Q.** For `C[N+](C)(C)CCOC(N)=O`, which max response is on record?
**A.** 27.4%

**Q.** Which max response does the source give for `CC(=O)Oc1cc(C(C)C)c(OCCN(C)C)cc1C` here?
**A.** 3.97%

**Q.** How did the max response turn out when `CCC(=O)c1ccc2c(c1)N(CCCN(C)C)c1ccccc1S2` was run?
**A.** -0.0737%

**Q.** Which max response does the source give for `CC(N=C(NC#N)Nc1ccncc1)C(C)(C)C` (stereo not given) here?
**A.** -0.411%

**Q.** Which max response does the source give for `CCn1ccnc1CC1COc2ccccc2O1` (stereo not given) here?
**A.** 19.9%

**Q.** With `COC(=O)[C@H]1[C@H]2C[C@@H]3c4[nH]c5cc(OC)ccc5c4CCN3C[C@H]2C[C@@H](OC(=O)c2cc(OC)c(OC)c(OC)c2)[C@@H]1OC` as the compound, how does the max response read?
**A.** 21.8% and -5.12%

**Q.** How did the Potency turn out when `CC(=O)[C@]1(O)Cc2c(O)c3c(c(O)c2[C@@H](O[C@H]2C[C@H](N)[C@H](O)[C@H](C)O2)C1)C(=O)c1ccccc1C3=O` was run?
**A.** 4.61 µM (active)

**Q.** How did the max response turn out when `CN/C(=C\[N+](=O)[O-])NCCSCc1ccc(CN(C)C)o1` was run?
**A.** 15%

**Q.** Which max response does the source give for `Cc1ccc(Cl)c(Nc2ccccc2C(=O)O)c1Cl` here?
**A.** -10.1%

**Q.** `NS(=O)(=O)c1cc2c(cc1Cl)NC(C1CC3C=CC1C3)NS2(=O)=O` (stereo not given) was tested. Which max response did it give?
**A.** -20.4%

**Q.** With `CN=C(NC#N)NCCSCc1nc[nH]c1C` as the compound, how does the max response read?
**A.** -9.62%

**Q.** For `O=C(O)CN(CCN(CC(=O)O)CC(=O)O)CCN(CC(=O)O)CC(=O)O`, which max response is on record?
**A.** 28.9%

**Q.** How did the max response turn out when `C[C@]12C=CC(=O)C=C1CC[C@H]1[C@@H]3C[C@@H](O)[C@](O)(C(=O)CO)[C@@]3(C)C[C@H](O)[C@@]12F` was run?
**A.** 41.4%

**Q.** With `Brc1c(NC2=NCCN2)ccc2nccnc12` as the compound, how does the max response read?
**A.** -13.6%

**Q.** How did the max response turn out when `CO[C@@]1(NC(=O)CSCC#N)C(=O)N2C(C(=O)O)=C(CSc3nnnn3C)CS[C@@H]21` was run?
**A.** 1.86%
